Test results published in PubChem BioAssay AID493201 (National Center for Advancing Translational Sciences (NCATS), 2011).
Inconclusive results are not listed. Values without a mark were called inactive. Calls of active or inactive are those of the source. Calls follow the shape of the dose curve; as a rule, active = well fitted activation curve with a large enough effect; inconclusive = small, poorly fitted or top-dose-only effect; inactive = no such curve, though single readings can be large or run the other way.

Test: qHTS Assay for Identifying a Potential Treatment of Ataxia-Telangiectasia: Secondary assay (no NCS) hit validation;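 also: phosphorylated KAP1 signal as a proxy for ATM-like kinase activity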; as to activation: 0% is about no effect
Conditions: A-T patient fibroblasts, AlphaLISA, no DNA damage added, 90 min; series mostly up to 76.9 µM; activation: at the top concentration
Description: NIH Chemical Genomics Center [NCGC]
NIH Molecular Libraries Probe Centers Network [MLPCN]
Assay Submitter (PI): Wei Zheng and Yosef Shiloh
Ataxia-telangiectasia (A-T) is a devastating and progressive disease for which, there is no cure. Although A-T is a multisystem disease, it is stereotyped characterized by its neurological symptoms such as truncal ataxia, due to cerebellar cortical degeneration of the Purkinje and granule cells. Other symptoms of A-T are telangiectasias (dilated blood vessels), primary immunodeficiency, marked sensitivity to ionizing radiation (IR), chromosomal instability and predisposition to cancer.
The underlying genetic cause of A-T is null mutations in the ATM (A-T mutated) gene. ATM is a nuclear serine/threonine kinase that functions as a master regulator of the cellular responses to double strand breaks (DSBs) in the DNA. Upon activation by DSBs, ATM phosphorylates a plethora of downstream targets, including KAP-1 on […]. KAP-1 phosphorylation occurs shortly in response to DSBs and mediates global chromatin relaxation, which facilitates DSB repair. To screen for small molecules that will compensate for the loss of ATM in cells derived from A-T patients, we monitored KAP-1 phosphorylation as a readout for ATM-like activity using an AlphaLISA assay. This secondary assay omits NCS, which creates double-stranded DNA breaks.
Step,Parameter,Value,Description
1. Cell Plating, 3 ul, 500 cells/well in OPTI-MEM, 1% FBS, 1% Pen/Strep
3. Library compounds, 23 nl, 76.7 - 0.61uM dilution series final concentration
4. Incubation, 60 min, 37C, 5% CO2, 95% humidity
6. Incubation, 30 min, 37C, 5% CO2, 95% humidity
7. Reagent, 1 ul, Premixed detection reagents and lysis buffer
8. Reagent, 1 ul, 0.6% Antifoam A
9. Incubation, 6 hr, 25C, 95% humidity
10. Readout, EnVision, EnVision plate reader. AlphaScreen 1536-well protocol
Cells were plated using medium-binding white solid-bottom tissue culture treated Kalypsys plates. Multidrop dispense of 3 uL of F2112 (hTERT immortalized A-T patient fibroblast cells). Detection reagent and lysis buffer was 3.75nM Rab-a-pKAP1 antibody bound to 75 ng/ul AlphaScreen SA donor bead, 3.75 nM Biot-M-a-KAP1 antibody bound to AlphaLISA protein A acceptor bead, 0.5x protease inhibitor cocktail and 0.25x PerkinElmer lysis buffer. EnVision protocol for 1536-well AlphaScreen read (30ms excitation, 100ms read), about 10 min/plate.
Potency is read from the fitted curve at half-maximal effect.

SMILES	activation [%]	Potency
CCN1C(=O)N(CC)C(=O)C2(Cc3ccccc3N3CCN(c4ccccc4)CC32)C1=O (stereo not drawn)	-9.68	–
CCN(CC)S(=O)(=O)c1cccc(N=Nc2c(O)n(CC)c(=S)n(CC)c2=O)c1	–	18.4 µM (active)
CC1(C)C[C@H]2C=C(C=O)[C@]3(C=O)C[C@]3(C)[C@H]2C1	-1.69	–
CCN(CC)S(=O)(=O)c1ccc(C(=O)NC2CN3CCC2CC3)cc1 (stereo not drawn)	-4.35	–
COC(=O)C1=C(c2ccc(OCc3ccccc3)cc2)C[C@@H]2CC[C@H]1N2C(=O)NCc1cccc(C(F)(F)F)c1	–	4.12 µM (active)
CCc1ccc(N2C(=O)NC(=O)/C(=C\C=C\c3ccco3)C2=O)cc1	-11	–
S=c1[nH]nc(Cn2c(-c3ccccn3)nc3ccccc32)n1-c1ccc2c(c1)OCCO2	–	41.2 µM (active)
CC(C)c1ccc(-n2c(O)c(C=NC(CCS(C)=O)C(=O)O)c(=O)[nH]c2=S)cc1 (stereo not drawn)	-11.9	–
O=C1Nc2ccccc2C1Cc1nc2ccccc2c(=O)n1-c1ccccc1 (stereo not drawn)	16.9	–
Cc1cc(O)c2c(c1)C(=O)C13C(=C2O)C(=O)[C@H]2[C@@H](O)[C@@H]1[C@H]1[C@H](O)[C@@H]3C(=O)C3=C(O)c4c(O)cc(C)cc4C(=O)C312 (stereo partly drawn)	10.8	–
Cc1ccc(-n2c(O)c(C=NCC3CCCO3)c(=O)[nH]c2=O)c(C)c1 (stereo not drawn)	12.2	–
Cc1ccc(C)c(NP(=O)(Oc2ccccc2)Oc2ccccc2)c1	13.9	–
C/C=C/c1ccc2c(c1)OCO2	58.1	–
CN1CCCC(C(O)(c2ccccc2)c2ccccc2)C1 (stereo not drawn)	18.6	–
CCCCC(=O)N/N=C/c1c(O)n(CCC2=CCCCC2)c(=O)[nH]c1=O	–	14.6 µM (active)
Cc1nc2ccccc2c(=O)n1-c1ccc(F)cc1F	33.3	–
CN1CCN(c2ccc([N+](=O)[O-])c3no[n+]([O-])c23)CC1	3.23	–
Cc1cccc(N2C(=O)NC(=O)/C(=C\C=C\c3ccco3)C2=O)c1	0	–
